# Laboratory results from PubChem BioAssay (NCATS).
# Records with an inconclusive call do not appear. Calls of active or inactive are those of the source. Calls come from the whole dose curve; as a rule, active = well fitted curve in the direction sought with a large enough effect; inconclusive = small, poorly fitted or top-dose-only effect, or another doubt; inactive = no such curve, though single readings can be large; an effect the other way counts as inactive or inconclusive.
# Test: qHTS of pediatric cancer cell lines to identify multiple opportunities for drug repurposing: Confirmatory screen for U-2 OS cells (AID 1347122); note: nearly all actives have a fitted effect of over 65% in size;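 for activity change, negative = cytotoxicity: plate controls were DMSO for no effect and bortezomib for full effect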
# Settings: U-2 OS osteosarcoma cell viability; series mostly up to 45.9 µM; activity change, negative = cytotoxicity: at the top concentration
# Procedure, shortened: (§1)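 Cells (500-1,000/well) in growth media were settled 5 h at 37 degrees C, then given compounds for 48 h. Viability was read as CellTiter-Glo luminescence. Primary runs used MIPE at 11 points (0.78 nM-46 µM) and NPC at 8 points (0.59 nM-46 µM); follow-ups used 11 points.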
# Potency is the fitted concentration of half-maximal effect.
SMILES,"activity change, negative = cytotoxicity",Potency
C[C@@H]1CN(CCCn2c3ccccc3c3ccccc32)C[C@H](C)N1,-11.5% (inactive),
COc1c(C)c2c(c(O)c1C/C=C(\C)CCC(=O)O)C(=O)OC2,,1.85 µM (active)
C[C@@H]1C[C@H]2[C@@H]3C[C@H](F)C4=CC(=O)C(Cl)=C[C@]4(C)[C@@]3(F)[C@@H](O)C[C@]2(C)[C@@]1(O)C(=O)CO,-1.22% (inactive),

# Test: qHTS of pediatric cancer cell lines to identify multiple opportunities for drug repurposing: Confirmatory screen for Rh41 cells (AID 1347123);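 note: 48 h compound exposure; nearly all actives have a fitted effect of over 60% in size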;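 for activity change, negative = cytotoxic: plate controls were DMSO for no effect and bortezomib for full effect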
# Settings: Rh41 rhabdomyosarcoma cells, viability/cytotoxicity qHTS; series mostly up to 45.9 µM; activity change, negative = cytotoxic: at the top concentration
# Procedure, shortened: as §1
SMILES,Potency,"activity change, negative = cytotoxic"
C[C@@H]1CN(CCCn2c3ccccc3c3ccccc32)C[C@H](C)N1,16.5 µM (active),
COc1c(C)c2c(c(O)c1C/C=C(\C)CCC(=O)O)C(=O)OC2,1.17 µM (active),
C[C@@H]1C[C@H]2[C@@H]3C[C@H](F)C4=CC(=O)C(Cl)=C[C@]4(C)[C@@]3(F)[C@@H](O)C[C@]2(C)[C@@]1(O)C(=O)CO,,-22.6% (inactive)

# Test: qHTS of pediatric cancer cell lines to identify multiple opportunities for drug repurposing: Confirmatory screen for Rh18 cells (AID 1347125); note: nearly all actives have a fitted effect of over 55% in size; for activity change, negative = cytotoxic: % is set by controls: 0 for no effect and ±100 for the full control effect
# Settings: Rh18 rhabdomyosarcoma cells, viability; series mostly up to 45.9 µM; activity change, negative = cytotoxic: at the top concentration
# Procedure, shortened: as §1
SMILES,"activity change, negative = cytotoxic",Potency
CCCCC(=O)O[C@]1(C(=O)CO)CC[C@H]2[C@@H]3CCC4=CC(=O)CC[C@]4(C)[C@H]3[C@@H](O)C[C@@]21C,-19.6% (inactive),
CC(=O)O[C@]1(C(C)=O)CC[C@H]2[C@@H]3C[C@H](C)C4=CC(=O)CC[C@]4(C)[C@H]3CC[C@@]21C,-19.2% (inactive),
C[C@@H]1CN(CCCn2c3ccccc3c3ccccc32)C[C@H](C)N1,,26.1 µM (active)
COc1c(C)c2c(c(O)c1C/C=C(\C)CCC(=O)O)C(=O)OC2,,1.31 µM (active)
C[C@@H]1C[C@H]2[C@@H]3C[C@H](F)C4=CC(=O)C(Cl)=C[C@]4(C)[C@@]3(F)[C@@H](O)C[C@]2(C)[C@@]1(O)C(=O)CO,,26.1 µM (active)

# Test: qHTS of pediatric cancer cell lines to identify multiple opportunities for drug repurposing: Confirmatory screen for Rh30 cells (AID 1347126); note: nearly all actives have a fitted effect of over 55% in size; for activity change, negative = cytotoxic: % is set by controls: 0 for no effect and ±100 for the full control effect
# Settings: Rh30 rhabdomyosarcoma cell viability; series mostly up to 45.9 µM; activity change, negative = cytotoxic: at the top concentration
# Procedure, shortened: as §1
SMILES,"activity change, negative = cytotoxic",Potency
CCCCC(=O)O[C@]1(C(=O)CO)CC[C@H]2[C@@H]3CCC4=CC(=O)CC[C@]4(C)[C@H]3[C@@H](O)C[C@@]21C,-13.5% (inactive),
CC(=O)O[C@]1(C(C)=O)CC[C@H]2[C@@H]3C[C@H](C)C4=CC(=O)CC[C@]4(C)[C@H]3CC[C@@]21C,-18% (inactive),
C[C@@H]1CN(CCCn2c3ccccc3c3ccccc32)C[C@H](C)N1,,26.1 µM (active)
COc1c(C)c2c(c(O)c1C/C=C(\C)CCC(=O)O)C(=O)OC2,,1.31 µM (active)

# Test: qHTS of pediatric cancer cell lines to identify multiple opportunities for drug repurposing: Confirmatory screen for SK-N-SH cells (AID 1347129);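 note: cells exposed to compound for 48 h before viability read; nearly all actives have a fitted effect of over 60% in size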;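 for activity change, negative = cytotoxic: plate controls were DMSO for no effect and bortezomib control for full effect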
# Settings: SK-N-SH neuroblastoma cell viability; series mostly up to 46.1 µM; activity change, negative = cytotoxic: at the top concentration
# Procedure, shortened: as §1
SMILES,"activity change, negative = cytotoxic",Potency
CCCCC(=O)O[C@]1(C(=O)CO)CC[C@H]2[C@@H]3CCC4=CC(=O)CC[C@]4(C)[C@H]3[C@@H](O)C[C@@]21C,6.97% (inactive),
COc1c(C)c2c(c(O)c1C/C=C(\C)CCC(=O)O)C(=O)OC2,,18.7 µM (active)
C[C@@H]1C[C@H]2[C@@H]3C[C@H](F)C4=CC(=O)C(Cl)=C[C@]4(C)[C@@]3(F)[C@@H](O)C[C@]2(C)[C@@]1(O)C(=O)CO,7.2% (inactive),
